The nature of experiment [1]: antimalarial activity against Dd2 strain (AID 2302;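 active = growth inhibition above 50% at the single 2 µM test dose, taken to imply half-maximal potency below 2 µM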;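 also: 0% = DMSO untreated growth and 100% = chloroquine plus artemisinin killed control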). The following applies: P. falciparum Dd2 in RBCs, LDH growth readout, 72 h; at 2 µM; stronger effect = higher value.
The nature of experiment [2]: HepG2 cytotoxicity, primary screen, cytotoxicity control for P. falciparum antimalarial project, cell-based, ATP luminescence (AID 2303;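 active = inhibition above 50%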;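 also: 0% = DMSO wells and 100% = digitonin-killed cells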). The following applies: HepG2 viability, 24-48 h, at 10 µM, stronger effect = higher value.
For experiment [3], the target named is L-lactate dehydrogenase (Plasmodium falciparum (isolate CDC / Honduras)) (UniProt Q27743). The experiment in a line: PfLDH activity inhibition – cell lysate, 3D7 strain, counter-screen for P. falciparum growth inhibition project (AID 2304).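 Also: 0% = vehicle and 100% = reference inhibitor.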 The following applies: P. falciparum 3D7 crude extract, LDH APAD/NBT absorbance; at 2 µM; stronger effect = higher value.
L-lactate dehydrogenase (Plasmodium falciparum (isolate CDC / Honduras)), sequence (Q27743 whole entry, looked up): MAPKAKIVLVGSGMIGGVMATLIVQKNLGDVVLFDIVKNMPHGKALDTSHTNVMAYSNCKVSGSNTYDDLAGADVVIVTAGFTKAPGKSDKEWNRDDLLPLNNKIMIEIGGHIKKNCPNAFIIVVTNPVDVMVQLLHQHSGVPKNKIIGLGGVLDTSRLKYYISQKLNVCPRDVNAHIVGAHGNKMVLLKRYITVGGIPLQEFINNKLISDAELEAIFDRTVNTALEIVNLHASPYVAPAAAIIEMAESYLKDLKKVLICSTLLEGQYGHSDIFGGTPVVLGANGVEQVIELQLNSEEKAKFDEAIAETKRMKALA
A short description of experiment [4]: inhibition of 3D7 malaria parasite growth – strain 3D7 (AID 2306).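 Also: 0% = DMSO wells and 100% = chloroquine plus artemisinin control wells.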 The following applies: P. falciparum 3D7 erythrocytic growth, LDH absorbance, 72 h; at 2 µM; stronger effect = higher value.
For experiment [5], the target named is Calcium-dependent protein kinase 1 (Plasmodium falciparum (isolate 3D7)) (UniProt P62344). In words: PfCDPK1 kinase inhibitors, biochemical, TCAMS library (AID 1159585; cut-off not given, nearly all actives have IC50 up to about 0.98 µM;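 also: inhibitors leave more ATP so luminescence rises with inhibition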). Particulars: recombinant PfCDPK1, Kinase-Glo ATP depletion luminescence.
Calcium-dependent protein kinase 1 (Plasmodium falciparum (isolate 3D7)), sequence (P62344 whole entry, looked up): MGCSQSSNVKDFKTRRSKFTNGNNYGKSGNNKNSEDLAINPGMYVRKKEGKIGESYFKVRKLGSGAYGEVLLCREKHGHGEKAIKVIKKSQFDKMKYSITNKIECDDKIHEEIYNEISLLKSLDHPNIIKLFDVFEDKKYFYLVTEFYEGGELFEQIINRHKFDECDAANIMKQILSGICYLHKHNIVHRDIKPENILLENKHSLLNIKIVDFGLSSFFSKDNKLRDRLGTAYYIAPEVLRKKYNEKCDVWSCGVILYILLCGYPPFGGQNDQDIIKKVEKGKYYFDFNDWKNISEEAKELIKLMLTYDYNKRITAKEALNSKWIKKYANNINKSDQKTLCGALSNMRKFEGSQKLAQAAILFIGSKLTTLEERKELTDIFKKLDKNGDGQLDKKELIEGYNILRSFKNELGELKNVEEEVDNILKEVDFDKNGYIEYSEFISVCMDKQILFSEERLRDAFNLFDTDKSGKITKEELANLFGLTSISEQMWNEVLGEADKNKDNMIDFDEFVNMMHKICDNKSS
Experiment [6] concerns the target Plasmodium falciparum protein kinase 6 (PK6, PF3D7_1337100) (UniProt Q8IDW1). The experiment in a line: PfPK6 kinase inhibitors, biochemical, TCAMS library (AID 1159586). Particulars: recombinant PfPK6, Kinase-Glo ATP depletion luminescence.
Experiment [7] has as its target Protein kinase 7 (PK7), Plasmodium falciparum 3D7 (PF3D7_0213400) (UniProt Q7YTF7). In words: inhibition of Plasmodium PK7 catalytic activity – biochemical, TCAMS antimalarial set, Kinase-Glo luminescence (AID 1159587). The following applies: recombinant PfPK7, Kinase-Glo ATP depletion luminescence.
Experiment [8] addresses Calcium-dependent protein kinase 4 (Plasmodium falciparum (isolate 3D7)) (UniProt Q8IBS5). In words: PfCDPK4 kinase inhibitors, biochemical, TCAMS library (AID 1159588; cut-off not given, nearly all actives have IC50 up to about 0.91 µM). The following applies: recombinant PfCDPK4, Kinase-Glo ATP depletion luminescence.

Values joined by “and” are separate entries in the source; they are usually repeats but may differ in a detail not shown here. Equal values may be shown once. A number with no mark means an inactive call. For some assays here: Potency and affinity values are given separately. Active and inactive are the calls of the source. Unless noted, no rule for the calls is given here.

We go through 19 compounds from PubChem BioAssay.

Plasmodium falciparum protein kinase 6 (PK6, PF3D7_1337100), sequence (Q8IDW1 1-305): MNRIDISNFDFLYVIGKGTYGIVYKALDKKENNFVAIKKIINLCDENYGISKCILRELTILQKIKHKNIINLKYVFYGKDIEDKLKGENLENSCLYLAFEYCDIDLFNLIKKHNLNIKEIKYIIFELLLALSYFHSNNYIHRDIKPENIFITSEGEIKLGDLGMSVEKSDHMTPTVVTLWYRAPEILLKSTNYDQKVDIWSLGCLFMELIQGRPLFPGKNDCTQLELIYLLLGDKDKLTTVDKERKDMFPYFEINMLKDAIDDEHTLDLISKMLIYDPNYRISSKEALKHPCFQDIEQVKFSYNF
Protein kinase 7 (PK7), Plasmodium falciparum 3D7 (PF3D7_0213400), sequence (Q7YTF7 1-343): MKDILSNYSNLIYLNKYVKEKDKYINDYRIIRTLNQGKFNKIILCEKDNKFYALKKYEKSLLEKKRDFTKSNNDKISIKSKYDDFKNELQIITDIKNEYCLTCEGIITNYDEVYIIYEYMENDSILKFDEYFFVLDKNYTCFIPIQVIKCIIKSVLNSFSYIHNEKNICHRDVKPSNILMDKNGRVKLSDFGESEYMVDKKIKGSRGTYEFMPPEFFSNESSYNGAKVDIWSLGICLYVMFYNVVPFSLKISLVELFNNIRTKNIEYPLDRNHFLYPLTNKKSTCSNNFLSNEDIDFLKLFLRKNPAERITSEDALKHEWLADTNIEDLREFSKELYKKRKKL
Calcium-dependent protein kinase 4 (Plasmodium falciparum (isolate 3D7)), sequence (Q8IBS5 whole entry, looked up): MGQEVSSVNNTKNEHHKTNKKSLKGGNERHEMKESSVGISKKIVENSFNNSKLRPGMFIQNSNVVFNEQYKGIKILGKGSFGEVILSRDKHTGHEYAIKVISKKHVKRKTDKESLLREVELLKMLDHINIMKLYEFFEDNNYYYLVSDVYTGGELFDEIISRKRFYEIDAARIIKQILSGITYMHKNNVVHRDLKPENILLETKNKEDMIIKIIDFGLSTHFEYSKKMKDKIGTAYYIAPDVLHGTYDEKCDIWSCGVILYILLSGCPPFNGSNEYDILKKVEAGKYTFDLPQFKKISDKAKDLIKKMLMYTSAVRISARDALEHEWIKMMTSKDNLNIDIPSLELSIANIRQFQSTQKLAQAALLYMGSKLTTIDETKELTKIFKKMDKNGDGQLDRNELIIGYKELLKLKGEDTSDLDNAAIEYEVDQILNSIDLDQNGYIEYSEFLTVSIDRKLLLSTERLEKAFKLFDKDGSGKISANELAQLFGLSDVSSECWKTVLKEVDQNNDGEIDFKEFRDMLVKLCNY

For the compound `CC(C)c1ccc(CN2CCCCC(NC(=O)c3cc(-c4ccccc4Cl)cs3)C2)cc1` (configuration not stated), the growth inhibition is 64% (active) in experiment [1] and 100% (active) in experiment [4]. Besides, the inhibition was 8% in experiment [2] and 3% in experiment [3]. Further, the outcome in experiment [5], in experiment [6], in experiment [7] and in experiment [8] was inactive.

As to `Cc1cc(N(C)C)nc(Nc2ccc(NC(=O)c3ccccc3F)cc2)n1`, the growth inhibition in experiment [1] was 26%; in experiment [4], 89% (active). Also, the inhibition in experiment [2] was 0%; in experiment [3], 4%. Also, the outcome in experiment [5], in experiment [6], in experiment [7] and in experiment [8] was inactive.

For the compound `CN1CCC(C(=O)Nc2ccc(-c3cccc(-c4nc5ccc(C(F)(F)F)cc5[nH]4)c3)cc2)CC1`, the growth inhibition in experiment [1] was 97% (active); in experiment [4], 100% (active). Also, the inhibition is 28% in experiment [2] and 0% in experiment [3]. The outcome in experiment [5], in experiment [6], in experiment [7] and in experiment [8] was inactive.

Turning to `COc1ccc2nc(C)cc(NN=Cc3ccccc3Cl)c2c1`, the growth inhibition in experiment [1] and in experiment [4] was 100% (active) in each case. For the same compound, the inhibition in experiment [2] is 0%; in experiment [3], 5%. Further, the outcome in experiment [5], in experiment [6], in experiment [7] and in experiment [8] was inactive.

Turning to `CC(=O)Nc1cccc(C(=O)Nc2cccc(-c3cccc(-c4nc5ccccc5[nH]4)c3)c2)c1`, the growth inhibition is 66% (active) in experiment [1] and 100% (active) in experiment [4]. Also, the results for the inhibition in experiment [2] and in experiment [3] were 41% and -5%, respectively. Besides, the outcome in experiment [5], in experiment [6], in experiment [7] and in experiment [8] was inactive.

Turning to `CS(=O)(=O)c1ccc(CNCc2cccc(-c3cccc(-c4nc5ccc(F)cc5[nH]4)c3)c2)cc1`, the growth inhibition in experiment [1] was 84% (active); in experiment [4], 102% (active). Further, the values for the inhibition in experiment [2] and in experiment [3] were 11% and -3%, respectively. Moreover, the result in experiment [5], in experiment [6], in experiment [7] and in experiment [8] was inactive.

`COc1ccc(CNCc2ccccc2)cc1-c1ccc(S(=O)(=O)NCCN2CCCC2)cc1`: the growth inhibition was 39% in experiment [1] and 96% (active) in experiment [4]. Besides, the inhibition in experiment [2] is 38%; in experiment [3] it was -1%. Further, the outcome in experiment [5], in experiment [6], in experiment [7] and in experiment [8] was inactive.

Regarding `COc1ccc(C2C(C(=O)Nc3ccccc3)=C(C)Nc3c(C(=O)Nc4ccccc4)cnn32)cc1` (configuration not stated), the values for the growth inhibition in experiment [1] and in experiment [4] were 66% (active) and 85% (active), respectively. In addition, the figures for the inhibition in experiment [2] and in experiment [3] were 13% and -1%, respectively. Moreover, the outcome in experiment [5], in experiment [6], in experiment [7] and in experiment [8] was inactive.

Consider `CCCOc1cccc(C(=O)N[C@@H](Cc2ccccc2)[C@H](O)CNCc2cccc(OC)c2)c1`, for which the results for the growth inhibition in experiment [1] and in experiment [4] were 18% and 102% (active), respectively. For the same compound, the inhibition in experiment [2] was 14%; in experiment [3] it was -3%. In addition, the result in experiment [5], in experiment [6], in experiment [7] and in experiment [8] was inactive.

As to `COc1ccc(-c2cccc(NC(=O)c3cccc(Cl)c3)c2)cc1CN1CCNCC1`, the results for the growth inhibition in experiment [1] and in experiment [4] were 52% (active) and 101% (active), respectively. For the same compound, the inhibition in experiment [2] was 29%; in experiment [3], 9%. Further, the result in experiment [5], in experiment [6], in experiment [7] and in experiment [8] was inactive.

In the case of `COc1ccc(NC(=O)N2CCN(CCCCCNC(=O)/C=C/c3ccc(C(F)(F)F)cc3)CC2)cc1Cl`, the figures for the growth inhibition in experiment [1] and in experiment [4] were -5% and 94% (active), respectively. In addition, the inhibition is 25% in experiment [2] and -2% in experiment [3]. In addition, the outcome in experiment [5], in experiment [6], in experiment [7] and in experiment [8] was inactive.

With `Clc1ccc2c(NCCNc3ccnc4cc(Cl)ccc34)ccnc2c1`, the growth inhibition in experiment [1] was 96% (active); in experiment [4], 101% (active). In addition, the inhibition is 6% in experiment [2] and -6% in experiment [3]. Besides, the result in experiment [5], in experiment [6], in experiment [7] and in experiment [8] was inactive.

On to `COc1ccc(Cn2c(SCc3ccc(C)cc3)nc3cc(OC)c(OC)cc3c2=N)cc1Cl`, for which the growth inhibition was 7% in experiment [1] and 92% (active) in experiment [4]. Besides, the results for the inhibition in experiment [2] and in experiment [3] were 50% (active) and 5%, respectively. Further, the outcome in experiment [5], in experiment [6], in experiment [7] and in experiment [8] was inactive.

For `Cc1cccc(C=NNc2cc(C)nc3ccc(F)cc23)n1`, the growth inhibition in experiment [1] was 45%; in experiment [4], 95% (active). The inhibition in experiment [2] was 1%; in experiment [3], 3%. Besides, the outcome in experiment [5], in experiment [6], in experiment [7] and in experiment [8] was inactive.

For `NC1=NC(c2ccccc2)(c2ccccc2)C(=O)N1C1CCCCC1`, the growth inhibition is 87% (active) in experiment [1] and 100% (active) in experiment [4]. Moreover, the figures for the inhibition in experiment [2] and in experiment [3] were 13% and 0%, respectively. Moreover, the outcome in experiment [5], in experiment [6], in experiment [7] and in experiment [8] was inactive.

Turning to `COCc1cccc(-c2cc(-c3ccc(S(C)(=O)=O)cc3)cnc2N)c1`, the figures for the growth inhibition in experiment [1] and in experiment [4] were 88% (active) and 98% (active), respectively. Also, the results for the inhibition in experiment [2] and in experiment [3] were 10% and -2%, respectively. Further, the outcome in experiment [5], in experiment [6], in experiment [7] and in experiment [8] was inactive.

Turning to `Cc1ccc(NC(=O)NCCCCCN2CCC(c3c[nH]c4ccccc34)CC2)cc1I`, the growth inhibition in experiment [1] is 5%; in experiment [4] it was 94% (active). In addition, the inhibition in experiment [2] is 96% (active); in experiment [3] it was 6%. Besides, the result in experiment [5], in experiment [6], in experiment [7] and in experiment [8] was inactive.

With `CCCCCCN1CCCN(Cc2ccc(C(=O)Nc3ccc(CC)cc3)cc2)CC1`, the results for the growth inhibition in experiment [1] and in experiment [4] were 50% (active) and 97% (active), respectively. Besides, the values for the inhibition in experiment [2] and in experiment [3] were 53% (active) and 2%, respectively. Moreover, the result in experiment [5], in experiment [6], in experiment [7] and in experiment [8] was inactive.

In the case of `CCC1CN2CCc3c([nH]c4ccccc34)[C@@H]2C[C@@H]1CC1NCCc2cc(OC)c(OC)cc21` (some centres not stated), the growth inhibition in experiment [1] was 67% (active) and 83% (active); in experiment [4], 100% (active). The inhibition in experiment [2] is 33% and 26%; in experiment [3], 3% and 1%. For the same compound, the outcome in experiment [5], in experiment [6], in experiment [7] and in experiment [8] was inactive.
